Jurkat NFkB inh – lowers PMA/ionomycin-induced NF-kB signal in Jurkat cells. 330,000 compounds, 0.53% hits. PMA/ionomycin-induced NF-kB luciferase reporter, luminescence. AID 435003. inhibition, % at 4 µM; in the data active means inhibition above about 50%
NR2F2 inh – inhibitors of human COUP-TFII (NR2F2); HEK293T NGFI-A luciferase reporter, luminescence; 370,000 compounds, 0.7% hits; P24468; AID 686940; inhibition, % at 8.6 µM;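 active means inhibition above a per-plate cutoff, mean inhibition of test wells between control levels plus 3 SD, cut at about 38% in these data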;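 further: cells cotransfected with COUP-TFII expression vector driving the NGFI-A reporter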
Target sequence (P24468 whole entry, looked up): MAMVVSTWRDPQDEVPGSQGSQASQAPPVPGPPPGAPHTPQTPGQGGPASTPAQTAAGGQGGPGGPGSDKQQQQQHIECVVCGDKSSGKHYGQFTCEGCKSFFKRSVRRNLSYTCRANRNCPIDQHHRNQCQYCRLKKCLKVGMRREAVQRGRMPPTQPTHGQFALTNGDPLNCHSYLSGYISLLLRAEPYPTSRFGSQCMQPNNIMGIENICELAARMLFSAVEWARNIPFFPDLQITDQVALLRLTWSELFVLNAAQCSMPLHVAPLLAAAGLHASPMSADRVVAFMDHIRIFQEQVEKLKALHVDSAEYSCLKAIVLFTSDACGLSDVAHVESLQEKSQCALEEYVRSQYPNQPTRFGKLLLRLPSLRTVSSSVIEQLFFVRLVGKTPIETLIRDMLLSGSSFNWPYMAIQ
697 NFkB inh – lowers PMA/ionomycin-induced NF-kB signal in 697 B cells; 697 B-cell NF-kB luciferase reporter, 16 h; AID 435022; 330,000 compounds, 0.33% hits; inhibition, % at 4 µM; in the data active means inhibition above about 35%
H9c2 TAG inh – triacylglycerol accumulation inhibition. 230,000 compounds, 0.66% hits. H9c2 cells, Nile Red lipid (TAG) fluorescence; cells loaded with 200 µM oleic acid. inhibition, % at 12.5 µM. AID 651582;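 active means pattern-corrected inhibition of lipid staining of at least 50% with the nuclear-stain viability signal not falling by more than 50%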
Gli-Sufu block – blocks Gli-Sufu signaling in a luciferase reporter. 340,000 compounds, 0.74% hits. inhibition, % at 5 µM. AID 588413. Sufu-KO-LIGHT fibroblasts, Gli luciferase reporter luminescence;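 active means inhibition above about 55%, limit read from the data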
Cardio protect – myocardial damage modulation in H9c2 cells | protection from H2O2 cell death, % at 20 µM | 360,000 compounds, 0.63% hits | H9c2 cardiomyocytes, H2O2 injury protection, ATPLite, 2 h;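 active means compounds giving at least 50% protection of heart cells from peroxide-induced death in the single-dose screen, raw or plate-pattern-corrected value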
A number is an active result; . = inactive; / = no result shown. Rows were chosen to be rich in hits. Some 2.6% of all compounds tested hit in one or more screens of this group.

SMILES	Jurkat NFkB inh	NR2F2 inh	697 NFkB inh	H9c2 TAG inh	Gli-Sufu block	Cardio protect
CN(CC(=O)Nc1ccc(F)cc1)C(=O)CCc1nc2ccccc2c(=O)[nH]1	.	.	.	.	.	60.1
CCC(=O)N1CCc2cc(Br)c(S(=O)(=O)NC3CCN(Cc4ccccc4)CC3)cc21	/	.	/	/	/	/
COc1ccc(-n2c(SCC(=O)Nc3ccccc3-c3ccccc3)nnc2-c2ccccn2)cc1	/	.	/	/	/	/
COCC(=O)N1CCC(C(=O)NC2CCCc3ccccc32)CC1 (stereo not drawn)	/	.	/	/	/	/
C/C(=N\NC(=O)c1cccc(N/N=C(\C)c2ccncc2)c1)c1ccncc1	.	.	.	.	.	68
CC(C)(C)OC(=O)NCc1ccc(NC(=O)c2nc[nH]c2C(=O)NCCCCNC(=O)c2[nH]cnc2C(=O)Nc2ccc(CNC(=O)OC(C)(C)C)cc2)cc1	.	/	.	.	.	67.0
Cn1c(=O)c2[nH]c(CCCCc3nc4ccccc4[nH]3)nc2n(C)c1=O	/	.	/	.	.	.
CCOC(=O)N1CCc2c(sc(NC(=O)CN3CCOCC3)c2C(=O)Nc2ccccc2)C1	.	.	.	.	.	50.0
CCN1CCN(C(=O)/C(C#N)=C/c2ccc(OC(F)F)cc2)CC1	.	.	.	.	.	.
Cc1ccc(C(C)C)c(OCc2ccc(C(=O)N/N=C/c3cccc(O)c3O)cc2)c1	/	.	/	/	92.8	.
C/C(N)=C(/C#N)C(=O)CSc1nnc(Nc2ccccc2)s1	.	.	.	.	.	57
O=C(CCC(=O)N1CCN(C2CCCCC2)CC1)Nc1nnc(C(F)(F)F)s1	.	.	.	.	.	65
Clc1ccccc1-c1nn2c(-c3ccccn3)nnc2s1	.	.	.	/	.	.
CCOC(=O)c1c(-c2ccccc2)nnn1-c1nc(OCC)nc(N2CCCCC2)n1	.	.	.	.	.	70
COc1cc(/C=N/NC(=O)NC23CC4CC(CC(C4)C2)C3)ccc1OCC(N)=O	.	.	.	/	.	62
Cc1csc2ncnc(N3CCN(S(=O)(=O)c4cccc(C(F)(F)F)c4)CC3)c12	.	.	.	.	67.7	.
O=c1[nH]nc(Cc2ccc([N+](=O)[O-])cc2)c2ccccc12	.	.	.	/	.	64.2
COc1ccc(C(CCN2CCCCC2)c2c(OC)cc(OC)c3c(-c4ccccc4)cc(=O)oc23)cc1 (stereo not drawn)	.	.	.	.	.	.
O=C(NN=C(c1ccccc1)c1ccccn1)c1ccccc1	.	.	.	.	.	.
COc1ccc(NC(=O)N(C)C[C@H]2Oc3c(NC(=O)Nc4ccc(C(F)(F)F)cc4)cccc3C(=O)N([C@H](C)CO)C[C@@H]2C)cc1	.	.	.	.	.	59
Cc1nn(-c2ccccc2)c(N2CCCC2)c1/C=N/NC(=O)c1cc(-c2ccccn2)nc2ccccc12	.	.	.	/	.	57
CC(C)(C)c1ccc(C(=O)NCc2ccccc2)cc1	.	.	.	.	.	.
COCC(C)n1c(C)cc(C(=O)CSc2nc(C)c(C)c(C)n2)c1C (stereo not drawn)	.	.	.	.	.	.
COc1ccc(S(=O)(=O)N2CC(O)CC2C(=O)OCc2nc3sc(C)c(C)c3c(=O)[nH]2)cc1 (stereo not drawn)	.	.	.	/	.	79
COC(=O)c1cc2c(c3c4cc(OC)ccc4n(S(=O)(=O)c4cccc(C)c4)c13)C(=O)N(Cc1ccc(C(F)(F)F)cc1)C2	/	.	/	/	/	/
SMILES	Jurkat NFkB inh	NR2F2 inh	697 NFkB inh	H9c2 TAG inh	Gli-Sufu block	Cardio protect
CCCCn1c(=N)n(CC(=O)c2ccc(Br)s2)c2ccccc21	.	.	.	70	.	.
CCC(C)Sc1cc(-c2nc3ccc(C)cn3c2NCc2ccccc2)ccc1OC (stereo not drawn)	/	.	/	.	66	.
C=CCOc1ccccc1CNCCc1ccc(S(N)(=O)=O)cc1	.	.	.	.	.	.
CC(C)(C)OC(=O)N1CCN(c2ccc(CNC(=O)c3ccc(Cl)cc3)cc2)CC1	.	39	.	.	.	.
CCN(Cc1cn(Cc2ccc(C)cc2)nn1)S(=O)(=O)c1ccccc1Br	/	.	/	/	/	/
O=C(CCc1ccccc1)N[C@H]1[C@@H](OC(=O)c2ccc([N+](=O)[O-])cc2)CCC[C@]12C(=O)N(Cc1ccccc1)c1ccccc12	/	.	/	/	/	/
COc1cccc(/C=N/Nc2nc3ccccc3n3cnnc23)c1	.	.	.	/	.	57
CC(=O)c1cccc(Nc2nc3ccccc3n3cnnc23)c1	.	.	.	/	.	67
CCOc1ccc(-c2c(C(=O)N/N=C/c3c[nH]c4ccccc34)nnn2-c2nonc2N)cc1	.	.	.	/	.	54
C=CCN1C(=O)[C@H](CC(=O)NCCCCc2ccccc2)[C@@]2(C(=O)OCC)CCCC=C12	/	.	/	/	/	/
S=C1Cc2ccccc2N1	/	60	/	.	.	.
O=c1cc(-c2ccc(O)cc2)oc2c1ccc1ccccc12	.	.	.	.	.	.
CCOC(=O)[C@@]12CCCC3=C1N(CCC3)C(=O)[C@H]2CC(=O)NCCC(C)C	/	.	/	/	/	/
COc1cccc(/C=N/NC(=O)c2nc(-c3ccccc3)cc(-c3ccccc3)n2)c1	.	.	.	.	.	89
Nc1c(C(=O)NC2CCCC2)c2nc3ccccc3nc2n1N	.	.	.	.	.	62
CC(C)NC(=O)COC(=O)Cn1[nH]c(=O)c2ccccc2c1=O	.	.	.	.	.	80
CSCCC(NS(=O)(=O)c1ccccc1)C(=O)OCc1cc(=O)oc2cc(O)ccc12 (stereo not drawn)	.	.	.	.	.	56.3
Cc1cc(CNC(=O)COC(=O)Cn2[nH]c(=O)c3ccccc3c2=O)cc(C)c1O	.	.	.	.	.	104
Cc1ccc(-c2cc(-c3nnc(SCC(=O)N4c5ccccc5Sc5ccc(Cl)cc54)n3N)[nH]n2)cc1	/	.	/	/	/	/
Cc1cc(C)c(S(=O)(=O)/N=C2/C=C(Sc3ncn[nH]3)C(=O)c3ccccc32)cc1C	/	62	/	/	.	.
Cc1ccsc1/C=N/Nc1ccc(C(=O)O)cc1	.	.	.	/	.	.
CCC1=Nc2cc(C(=O)NCCN3CCOCC3)ccc2Sc2ccc(C)cc21	.	.	.	/	.	.
CCn1c(=O)c(C(=O)NC(C)c2ccccc2)c(O)c2ccccc21 (stereo not drawn)	.	.	.	/	.	55
CCOC(=O)C1=C(C(=O)OCC)C2N(Cc3ccc(C#N)cc3)c3ccccc3[C@@]23C[C@@H](C(=O)OC)N(S(=O)(=O)c2ccccc2)C3=N1 (stereo partly drawn)	/	.	/	/	/	/
C=CC[n+]1ccc(/C=C2\C=Cc3cc(C)ccc3N2CC)c2ccccc21	/	/	/	.	88	.

Screening results deposited in PubChem by several laboratories.
